{"source": "PubChem BioAssay", "note": "Calls of active or inactive are those of the source. No rule for the calls is given here.", "data": [{"molecular_target": "Pantothenate synthetase (Mycobacterium tuberculosis (strain ATCC 25618 / H37Rv)) (UniProt P9WIL5)", "sequence (P9WIL5 whole entry, looked up)": "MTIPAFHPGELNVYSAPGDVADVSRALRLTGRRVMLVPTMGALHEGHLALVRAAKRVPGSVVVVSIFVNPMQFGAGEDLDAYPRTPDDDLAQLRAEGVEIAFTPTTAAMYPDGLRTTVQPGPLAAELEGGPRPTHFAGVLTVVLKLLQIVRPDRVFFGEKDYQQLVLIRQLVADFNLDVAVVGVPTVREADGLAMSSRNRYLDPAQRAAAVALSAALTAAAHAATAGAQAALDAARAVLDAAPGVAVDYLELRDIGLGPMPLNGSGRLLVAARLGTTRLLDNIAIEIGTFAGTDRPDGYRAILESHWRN", "assay": "Coupled enzyme confirmation of inhibitors against recombinant Mtb PanC (AID 375);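 also: 0% = full reaction with vehicle and 100% = no enzyme background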", "conditions": "coupled enzyme assay; at 10 µM, hits give high values", "values": [{"smiles": "COc1cc(NC(=O)c2cc(-n3cnnc3)ccc2Cl)cc(OC)c1", "inhibition": "2% (inactive)"}, {"smiles": "COc1cccc(NC(=O)COc2ccccc2C(N)=O)c1", "inhibition": "0% (inactive)"}, {"smiles": "CN(C)c1cccc(C(=O)OCC(=O)NCc2ccco2)c1", "inhibition": "0% (inactive)"}, {"smiles": "CCSC1=NCN(CCCC(=O)O)CN1", "inhibition": "0% (inactive)"}, {"smiles": "O=C(C1CCCN1S(=O)(=O)c1cccc2cccnc12)N1CCn2c1nc1ccccc12", "note": "(stereo not given)", "inhibition": "6% (inactive)"}, {"smiles": "O=c1[nH]c2cccnc2n1Cc1ccco1", "inhibition": "0% (inactive)"}, {"smiles": "Nc1nnnn1NCc1cccc(OCc2ccccc2)c1", "inhibition": "0% (inactive)"}, {"smiles": "CCc1nnc(NC(=O)CSc2nnc3ncccn23)s1", "inhibition": "11% (inactive)"}, {"smiles": "O=C(CCc1ccccc1)Nc1ccncc1", "inhibition": "0% (inactive)"}, {"smiles": "O=C(O)c1ccc(COc2c(F)c(F)cc(F)c2F)cc1", "inhibition": "0% (inactive)"}, {"smiles": "CCOC(=O)c1ccc(-c2c(C(=O)OCC)oc3cc(O)c(CC)cc3c2=O)o1", "inhibition": "3% (inactive)"}, {"smiles": "Cc1ccccc1NC(=O)CSc1nnc(Cc2cccn2C)n1-c1ccc(F)cc1", "inhibition": "0% (inactive)"}, {"smiles": "CCCC(=O)Nc1cc(C)c(NC(=O)c2ccccn2)cn1", "inhibition": "0% (inactive)"}, {"smiles": "COc1ccc(S(=O)(=O)NCCOc2ccccc2)cc1OC", "inhibition": "0% (inactive)"}, {"smiles": "COC(=O)CN1C(=O)C(O)(CC(=O)c2ccc(Cl)cc2)c2ccccc21", "note": "(stereo not given)", "inhibition": "0% (inactive)"}, {"smiles": "N#CC1=C(N)OC2=C(C(=O)CCC2)C1CCc1ccccc1", "note": "(stereo not given)", "inhibition": "1% (inactive)"}, {"smiles": "CCOC(=O)C1CCN(C(=O)CN(Cc2ccccc2)S(C)(=O)=O)CC1", "inhibition": "1% (inactive)"}, {"smiles": "CCn1nc(C(=O)OCC(=O)c2cc(C)n(Cc3cccs3)c2C)c2ccccc2c1=O", "inhibition": "1% (inactive)"}, {"smiles": "CCCOc1ccc(N2CC(C(=O)Nc3ccc4c(c3)OCO4)CC2=O)cc1", "note": "(stereo not given)", "inhibition": "6% (inactive)"}, {"smiles": "CN(CC(=O)Nc1ccccc1Cl)C(=O)COC(=O)CNC(=O)c1ccc(Br)o1", "inhibition": "0% (inactive)"}, {"smiles": "COC(=O)CCn1nnc(-c2ccc(C)cc2)n1", "inhibition": "1% (inactive)"}, {"smiles": "Cc1oc(-c2ccccc2F)nc1CS(=O)(=O)CC(=O)N1CCN(Cc2ccccc2)CC1", "inhibition": "0% (inactive)"}, {"smiles": "COc1cc2c(cc1NCc1ccccn1)oc1ccccc12", "inhibition": "0% (inactive)"}, {"smiles": "Fc1ccccc1-c1nc(NCCCN2CCOCC2)c2ccccc2n1", "inhibition": "0% (inactive)"}, {"smiles": "c1ccc(-c2nc3nonc3c3nc4ccccc4n23)cc1", "inhibition": "2% (inactive)"}, {"smiles": "Cc1ccc(CNC(=O)CSc2n[nH]c(N)n2)cc1", "inhibition": "0% (inactive)"}, {"smiles": "COCCNC(=O)c1c(N)n(/N=C/c2cccs2)c2nc3ccccc3nc12", "inhibition": "0% (inactive)"}, {"smiles": "Cc1cc(C)n2cc(CSc3nnnn3-c3ccc(Cl)cc3)nc2n1", "inhibition": "0% (inactive)"}, {"smiles": "CCCC(=O)N1CC(=O)Nc2ccc(C)cc2C1c1ccc(F)cc1", "note": "(stereo not given)", "inhibition": "0% (inactive)"}, {"smiles": "CC(C)c1nnc(NC(=O)C2CCCCC2)s1", "inhibition": "1% (inactive)"}, {"smiles": "COc1ccccc1OCc1ccc(C(=O)NC(C)(C)C)o1", "inhibition": "2% (inactive)"}, {"smiles": "COCc1ccccc1Cn1cnc2c1c(=O)n(C)c(=O)n2C", "inhibition": "3% (inactive)"}, {"smiles": "CSc1nc(C)cc(OCC(=O)N2CCOCC2)n1", "inhibition": "0% (inactive)"}, {"smiles": "CN(C)c1ccnc(NCc2ccccc2)c1C#N", "inhibition": "0% (inactive)"}, {"smiles": "COC(=O)Nc1ccc(S(=O)(=O)N(C)CC(F)(F)C(F)F)cc1", "inhibition": "6% (inactive)"}, {"smiles": "CSc1ccccc1NS(=O)(=O)c1ccccc1", "inhibition": "3% (inactive)"}, {"smiles": "CC(NO)C(C)(C)NO", "note": "(stereo not given)", "inhibition": "8% (inactive)"}, {"smiles": "CCn1c(SCC(N)=O)nnc1-c1ccc(S(=O)(=O)N2CCN(C)CC2)cc1", "inhibition": "0% (inactive)"}, {"smiles": "Cn1nc(C(C)(C)C)cc1C(=O)NCc1ccc(N2CCCC2=O)cc1", "inhibition": "0% (inactive)"}, {"smiles": "CCn1cc(/C=C(/C#N)S(=O)(=O)c2ccccc2)cn1", "inhibition": "2% (inactive)"}]}]}
